# Source: PubChem BioAssay (Tox21)
# Records with an inconclusive call do not appear. The source made the active and inactive calls. The call rests on the fitted dose curve; in most records, active means well fitted activation curve with a large enough effect in the signal ratio in the repeat runs (not every such curve was filed as active); inconclusive means weak or mixed curves, or effect the other way; inactive means flat fitted curve, though single readings scatter; the % refers to the signal ratio.
# Target: Bile acid receptor (Homo sapiens) (UniProt Q96RI1)
# Sequence (Q96RI1 whole entry, looked up): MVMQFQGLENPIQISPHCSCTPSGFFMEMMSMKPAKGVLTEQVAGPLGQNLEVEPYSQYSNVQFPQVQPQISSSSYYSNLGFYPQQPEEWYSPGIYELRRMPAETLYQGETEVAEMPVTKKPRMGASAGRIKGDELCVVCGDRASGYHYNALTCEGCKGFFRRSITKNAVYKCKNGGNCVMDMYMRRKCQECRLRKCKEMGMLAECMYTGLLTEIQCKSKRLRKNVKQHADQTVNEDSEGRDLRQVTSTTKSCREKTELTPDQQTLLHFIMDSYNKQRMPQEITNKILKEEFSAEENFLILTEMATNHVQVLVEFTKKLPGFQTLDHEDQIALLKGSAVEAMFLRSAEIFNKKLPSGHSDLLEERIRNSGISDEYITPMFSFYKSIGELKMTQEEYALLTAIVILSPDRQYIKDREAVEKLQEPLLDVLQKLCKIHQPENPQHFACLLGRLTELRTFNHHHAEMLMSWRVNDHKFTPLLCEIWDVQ
# Assay: qHTS assay to identify small molecule agonists of the farnesoid-X-receptor (FXR) signaling pathway (AID 743220)
# Details: HEK293T FXR-UAS-bla, beta-lactamase FRET ratio, 16 h; series mostly up to 62.6 µM
# How it was run: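 FXR-UAS-bla HEK 293T cells carrying a UAS-driven beta-lactamase reporter were plated for 5 h at 37C/5% CO2, then exposed to DMSO-dissolved Tox21 10K compounds for 16 h at 37C. A LiveBLAzer B/G FRET substrate was loaded for 2 h at room temperature before fluorescence reading.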
row,SMILES,outcome
1,CCCCCC1CCC(=O)O1 (centres undefined),inactive
2,CC/C=C\CCO,inactive
3,Nc1ncnc2c1ncn2[C@@H]1O[C@H](CO)[C@@H](O)[C@H]1O,inactive
4,OCCc1ccncc1,inactive
5,O=C(O)COCC(=O)O,inactive
6,Cc1c(Cl)cccc1Nc1ccccc1C(=O)O,inactive
7,O=C(Nc1ccc2c(c1)Cc1ccccc1-2)C(F)(F)F,inactive
8,COC(=O)C(C)(C)C,inactive
9,CCCCCCCCCC(C)C=O (centres undefined),inactive
10,CC(=O)S[C@H](C(=O)N[C@H]1Cc2ccccc2[C@H]2CCC[C@@H](C(=O)O)N2C1=O)C(C)C,inactive
11,NC(=O)c1ccccc1,inactive
12,CC(CC(C#N)(c1ccccc1)C(C)C)N(C)C (centres undefined),inactive
13,NC(=O)c1ccccc1C(N)=O,inactive
14,CC(=O)Nc1cccc(N)c1,inactive
15,CC(C)(C)c1cc(C=O)cc(C(C)(C)C)c1O,inactive
16,CC/C=C/CCO,inactive
17,CC(=O)Nc1ccccc1O,inactive
18,C=CC(=O)NC(C)(C)C,inactive
19,NC(=O)c1cc[n+](CC2=C(C(=O)[O-])N3C(=O)[C@@H](NC(=O)Cc4cccs4)[C@H]3SC2)cc1,inactive
